Measurements published in PubChem BioAssay.
Active and inactive are the calls of the source. Unless noted, how the calls were made is not given here.

Legend:
[1] = compound effects on lung adenocarcinoma cell viability – A549, calcein-AM fluorescence, 48 h, basal, profiling panel (AID 1162); conditions: higher = more signal; further: test concentration not given here
[2] = compound effects on differentiated 3T3-L1 adipocyte viability – cell-based, 3T3-L1 adipocytes, calcein-AM fluorescence, 48 h, basal, profiling panel (AID 1163); conditions: 3T3-L1 adipocytes viability, higher = more signal; further: test concentration not given here
[3] = compound effects on hepatocellular carcinoma cell viability – HepG2, calcein-AM fluorescence, 48 h, basal, profiling panel (AID 1164); conditions: higher = more signal; further: test concentration not given here
[4] = compound effects on multiple myeloma cell viability – MM1S, calcein-AM fluorescence, 48 h, basal, profiling panel (AID 1165); conditions: higher = more signal; further: test concentration not given here
[5] = calcein-AM signal in unstimulated myeloma cells – cell-based, calcein-AM fluorescence, 48 h, PK04 Diversity Set, profiling panel (AID 1166); conditions: RPMI8226 myeloma viability, higher = more signal;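 further: cells grown under basal conditions without added stimulus; test concentration not given here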
[6] = JC-1 mitochondrial signal, unstimulated HepG2 cells – cell-based, JC-1 fluorescence, 24 h, 100 nL compound, profiling panel (AID 1167); conditions: HepG2 mitochondrial potential, higher = more signal; further: test concentration not given here
[7] = JC-1 mitochondrial signal, unstimulated adipocytes – cell-based, JC-1 fluorescence, 3T3-L1 adipocytes, 24 h, 100 nL compound, profiling panel (AID 1168); conditions: JC-1 mitochondrial fluorescence, higher = more signal, called active from +8 up or from −8 down; further: test concentration not given here
[8] = JC-1 mitochondrial signal, unstimulated myeloma cells – cell-based, JC-1 fluorescence, RPMI8226, 24 h, 100 nL compound, profiling panel (AID 1169); conditions: JC-1 mitochondrial potential fluorescence, higher = more signal; further: test concentration not given here
[9] = JC-1 mitochondrial signal, unstimulated MM1S myeloma – cell-based, JC-1 fluorescence, 24 h, 100 nL compound, profiling panel (AID 1170); conditions: MM1S mitochondrial potential, higher = more signal; further: test concentration not given here
[10] = resazurin metabolic signal in A549 cells – cell-based, resazurin fluorescence, 24 h, PK04 Diversity Set, profiling panel (AID 1171); conditions: A549 viability, higher = more signal, called active from +8 up or from −8 down; further: test concentration not given here
[11] = resazurin metabolic signal in HepG2 cells – cell-based, resazurin fluorescence, 24 h, PK04 Diversity Set, profiling panel (AID 1172); conditions: HepG2 viability, higher = more signal; further: test concentration not given here
[12] = budding yeast growth changes without added modifier – OD600, strain BY4716, 24 h, basal condition, primary screen (AID 1173); conditions: S. cerevisiae BY4716 growth, OD600, 24 h; higher = more signal, called active from +8 up or from −8 down
[13] = viability profiling in MM1S myeloma cells – cell-based, resazurin fluorescence, basal, 24 h, PK04 Diversity Set, profiling panel (AID 1174); conditions: higher = more signal, called active from +8 up or from −8 down; further: test concentration not given here
[14] = target: Dihydroorotate dehydrogenase (quinone), mitochondrial (Plasmodium falciparum (isolate 3D7)) (UniProt Q08210); test: inhibition of P. falciparum DHODH – biochemical, C-terminal His tag, absorbance 600 nm, primary screen (AID 1175); conditions: PfDHODH enzyme, DCIP absorbance 600 nm; higher = more signal, called active from +8 up or from −8 down;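 further: recombinant parasite enzyme with a five histidine tag at its C terminus; test concentration not given here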
[15] = inhibition of PAO1 biofilm formation – strain PAO1, LB-PBS medium, absorbance 600 nm, primary screen (AID 1176); further: test concentration not given here; conditions: P. aeruginosa PAO1 growth/biofilm, A600, 12 h; higher = more signal
[16] = growth modulation of vineyard yeast isolate – strain RM11-1a, OD600, basal, 24 h, primary screen (AID 1177);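 further: cultures grown under basal conditions with no added stressor; test concentration not given here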; conditions: S. cerevisiae RM11-1a growth, OD600, 24 h; higher = more signal, called active from +8 up or from −8 down
[17] = growth of efflux-deficient E. coli DRC39 – strain DRC39, OD650, 24 h, E. coli filamentation inducers, primary screen (AID 1178);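 further: growth measured as culture turbidity by optical density at 650 nm; test concentration not given here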; conditions: E. coli DRC39 acrAB, higher = more signal, called active from +8 up or from −8 down
[18] = growth of efflux-deficient E. coli DRC39 – strain DRC39, OD650, 48 h, E. coli filamentation inducers, primary screen (AID 1179);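 further: screen aims at cell division blockers that make cells filament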; conditions: E. coli DRC39 delta-acrAB growth, higher = more signal, called active from +8 up or from −8 down
[19] = viability profiling in RPMI8226 myeloma cells – cell-based, resazurin fluorescence, basal, 24 h, PK04 Diversity Set, profiling panel (AID 1180); conditions: higher = more signal;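 further: RPMI8826 multiple myeloma cell line at 5000 cells per well; test concentration not given here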
[20] = target: E3 ubiquitin-protein ligase XIAP (Homo sapiens) (UniProt P98170); test: small molecules binding XIAP protein – biophysical, small-molecule microarray, fluorescence 635 nm, primary screen (AID 1181); conditions: higher = more signal;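 further: score merges 667 nm emission and signal to noise over triplicate slides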
Sequence of E3 ubiquitin-protein ligase XIAP (Homo sapiens) (P98170 whole entry, looked up): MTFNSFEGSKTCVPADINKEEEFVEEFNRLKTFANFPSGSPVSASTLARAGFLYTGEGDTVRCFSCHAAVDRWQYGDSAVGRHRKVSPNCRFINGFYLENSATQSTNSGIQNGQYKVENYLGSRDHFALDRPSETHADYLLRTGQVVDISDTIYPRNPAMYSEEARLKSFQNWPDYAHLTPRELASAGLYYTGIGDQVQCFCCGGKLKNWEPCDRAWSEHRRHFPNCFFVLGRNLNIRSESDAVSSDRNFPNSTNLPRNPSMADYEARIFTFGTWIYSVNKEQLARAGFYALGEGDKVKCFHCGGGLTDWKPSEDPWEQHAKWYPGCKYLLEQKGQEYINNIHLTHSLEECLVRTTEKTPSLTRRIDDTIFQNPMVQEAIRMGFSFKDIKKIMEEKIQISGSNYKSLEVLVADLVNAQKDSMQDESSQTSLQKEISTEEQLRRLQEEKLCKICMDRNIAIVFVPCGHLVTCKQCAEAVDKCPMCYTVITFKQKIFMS

Sequence of Dihydroorotate dehydrogenase (quinone), mitochondrial (Plasmodium falciparum (isolate 3D7)) (Q08210 whole entry, looked up): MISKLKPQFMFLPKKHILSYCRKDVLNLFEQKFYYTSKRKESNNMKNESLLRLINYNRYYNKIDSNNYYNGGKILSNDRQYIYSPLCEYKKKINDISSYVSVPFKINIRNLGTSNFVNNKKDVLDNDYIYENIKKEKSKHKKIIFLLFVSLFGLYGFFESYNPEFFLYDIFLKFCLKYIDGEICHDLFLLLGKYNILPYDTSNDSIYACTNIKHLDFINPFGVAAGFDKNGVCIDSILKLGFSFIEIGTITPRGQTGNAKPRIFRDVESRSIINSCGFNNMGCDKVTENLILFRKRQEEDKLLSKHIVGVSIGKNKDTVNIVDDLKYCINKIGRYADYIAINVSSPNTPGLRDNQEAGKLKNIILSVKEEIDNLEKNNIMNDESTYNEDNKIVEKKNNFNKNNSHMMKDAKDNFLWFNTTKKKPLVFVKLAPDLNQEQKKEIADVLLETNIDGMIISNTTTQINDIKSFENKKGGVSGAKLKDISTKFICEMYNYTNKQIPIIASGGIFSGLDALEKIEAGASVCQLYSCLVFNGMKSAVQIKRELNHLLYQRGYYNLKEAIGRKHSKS

Row | Compound | z-score [1] | z-score [2] | z-score [3] | z-score [4] | z-score [5] | z-score [6] | z-score [7] | z-score [8] | z-score [9] | z-score [10] | z-score [11] | z-score [12] | z-score [13] | composite z-score [14] | z-score [15] | z-score [16] | z-score [17] | z-score [18] | z-score [19] | composite z-score [20]
1 | O=C(NCCCCCNC(=O)/C(Cc1ccccc1)=N/O)OCc1ccccc1 | 1.54 | 0.989 | -0.756 | -0.781 | 0.476 | -0.348 | 0.627 (inactive) | 0.567 | -0.877 | 0.766 (inactive) | 0.619 | -3.54 (inactive) | 0.63 (inactive) | -0.713 (inactive) | 0.695 (inactive) | -1.21 (inactive) | 1.92 (inactive) | 1.42 (inactive) | 1.09 | -0.253
2 | COCCOC(=O)N1C(=O)[C@@]2(c3cc(C#CC4=CCCCC4)ccc31)[C@H](C(N)=O)[C@H]1C(=O)O[C@H](c3ccccc3)[C@H](c3ccccc3)N1[C@@H]2c1ccccc1OCCO | -2.23 | 0.619 | -3.63 | -3.29 | -3.99 | -2.49 | 2.7 (inactive) | -0.819 | -1.6 | -2.57 (inactive) | -2.76 | 0.132 (inactive) | -4.34 (inactive) | -0.295 (inactive) | 2.21 (inactive) | 1.23 (inactive) | -1.4 (inactive) | -1.23 (inactive) | -5.78 | 0.0899
3 | CN1C(=O)C2C=CC(C(O)C#Cc3ccccc3)N(Nc3ccccc3)C2C1=O (stereo not given) | -1.12 | -0.341 | -0.255 | -1.05 | -0.398 | -1.36 | 0.39 (inactive) | -1 | -1 | 0.699 (inactive) | -0.264 | -1.36 (inactive) | -1.06 (inactive) | 0.164 (inactive) | -0.103 (inactive) | 1.39 (inactive) | -0.0835 (inactive) | -1.05 (inactive) | -0.633 | 0.394
4 | CC(CO)N1C(=O)[C@@H]2[C@H]3C(=O)OCC=C[C@H]3OC23C=CCN(Cc2ccccc2)C(=O)[C@@H]13 (stereo not given in full) | -0.0849 | 0.847 | -1.35 | 1.17 | 0.0239 | -0.378 | 0.508 (inactive) | -0.0286 | 0.491 | 0.881 (inactive) | 1.44 | -0.319 (inactive) | 1.01 (inactive) | -1.07 (inactive) | 0.745 (inactive) | -1.21 (inactive) | 0.518 (inactive) | 0.075 (inactive) | 1.28 | 0.184
